Test results taken from publication PMC12864922, “TDP-43 directly inhibits mRNA accumulation in neurites through modulation of mRNA stability”.
In all, about 9,900 sequences were measured (“r (bound/input frequency ratio)”: median about 0.7, highest 2% from about 6.5 on). Many of the other results were omitted from the sample, so the highest values are more common in it than they were.

B1: ENSMUSG00000043670.167|Diras1 (ssRNA)
RNA: GGGAGUUCUACAGUCCGACGAUCGCUUCGAUAUCCGCAUGCUAGGUUUGGGGUGCUGAGGGUGGGGUGCCCAGCUGAGAGUCUAUCAGCAAAGUCCCUGUGUGCGGUGAUAGGACUAGUGGCUGCUGCCCUAGGGCUCUGACAGAAUCUGAGCCUCUUUGCUGGUCAUGUGUACUCUGGAGACUGUCCCCCAUGUCUGCCCUGAGUUACGGAGCCCCUGUGGUAUCUGCGAGACUGUCCAGGAGACUUGAGUGGCUCCUGGGCCUGUGUCCCACCCAGAUGAGGGUGACUUAGAAUUCUGUGUCUCUUGCGGUCGCACUAGUGUGGAAUUCUCGGGUGUCAAGG
B2: ENSMUSG00000042529.74|Kcnj12 (ssRNA)
RNA: GGGAGUUCUACAGUCCGACGAUCGCUUCGAUAUCCGCAUGCUAACUUGGGCAAGACUGUUUACAAACAAAAACAAACAAACAAACAAUCAAAAAAAAAACCCACCCCACAAAACACAAGAAAACAUUAACAGGUGGUUCAAUUUUUAAAAUUCCUGGUGUGGGGACAGUUGGAAUUCUACUCAGCGCUGCCAGGCAAGCAGCUGGACGGAGAACCCUGAGGGUUCUCAGAGGUCUGUUUUCUCCCUCACGUGGGCCAGGGCCUUAAGCGAGUUGUCAUGCUUAAGGAUGAAUCAGGCUGCUUGCUCUUGCGGUCGCACUAGUGUGGAAUUCUCGGGUGUCAAGG
B3: ENSMUSG00000032194.238|Kank2 (ssRNA)
RNA: GGGAGUUCUACAGUCCGACGAUCGCUUCGAUAUCCGCAUGCUAAAACCUCAGCAGGGCAGCAUUGAGACUCAUGGACUAAAGGAAAGUGUUCACUCUUCUAGACAAGUGGGUCUCUUGGUUUGAUGGAGUCUUACUCCGCUUGAGUUUUGUAGAAGGGGUUUGUCUAAGGCAUAGAGGCUUGGUUGGCAUAAGAAAAUAAGAUGGACAGAUGGAUGGGUGGAUGGAUGGAUGGCUGAUUGAGUGGGUGGGUGGGUGGAUGGAUGCAUAAAUGAAUAGAUGGAUGGAUGAAUGAACAGAUAGAUCUCUUGCGGUCGCACUAGUGUGGAAUUCUCGGGUGUCAAGG
B4: ENSMUSG00000028439.2|Fam219a|50:54;256:260 (ssRNA)
RNA: GGGAGUUCUACAGUCCGACGAUCGCUUCGAUAUCCGCAUGCUAGACGAGGACCUAGAUCUCAUCCCCCCCAAGUCUGUGAACCCCACCUGCAACACAUGUCAGGCCACUUCCUCCACCGCCUGCCACAUUCAGUAGUGGGCGGGGUCGCCGCGGUGCACGGGGCGCUGACCUGGGCCCGGUGGGAUGCAGCAGGAGAGACCCCUACCCUGCUGGUCCACUGGUCCCCAGCCCCGCGCCUCUUAGAGCCGCCAACCUCGUAACAGUCAUUGCUUCCUCCUAUGGUAGGACGUGUACCUCACACACUCUUGCGGUCGCACUAGUGUGGAAUUCUCGGGUGUCAAGG
B5: ENSMUSG00000058297.541|Spock2|207:211 (ssRNA)
RNA: GGGAGUUCUACAGUCCGACGAUCGCUUCGAUAUCCGCAUGCUAUUUUGAUAUCGGCUCCCCAAAGCCCAAGCCCACAGCCCUAGGAGAGAACCAGGGGCCCAUCUUUGACACCUGGGCCAUCACGAGCCCUCCCGCCUGCAGUUGUCCUAGGGAAAGACCUGGGGGUGCAAAAGGAGAUUCAAGACAUCCGUACCAAGUCAGGCAGAGCUACCCGCUUCUCAGCCCGUGUCCCACUUAAAACCGUCCGAACACAAAUCACUGAGCUUAGAGUUAAACAUUGUGGUCAAGUGCUUGGGUUCCGUCUCUUGCGGUCGCACUAGUGUGGAAUUCUCGGGUGUCAAGG
B6: ENSMUSG00000058297.519|Spock2 (ssRNA)
RNA: GGGAGUUCUACAGUCCGACGAUCGCUUCGAUAUCCGCAUGCUACACAGGAGUCGUGACCACGUGUGAUGGGUGGGCACAGGUCUGCCUUGCUCCAGCCCCCUCCCUUGGUUUCUGUUGGUACCCAUUUGGCUUUUAUCUGCUUUCUGCUUCACCACUAAGUGCGUAGGUGGGGUCUUUUGAUAUCGGCUCCCCAAAGCCCAAGCCCACAGCCCUAGGAGAGAACCAGGGGCCCAUCUUUGACACCUGGGCCAUCACGAGCCCUCCCGCCUGCAGUUGUCCUAGGGAAAGACCUGGGGGUGCAACUCUUGCGGUCGCACUAGUGUGGAAUUCUCGGGUGUCAAGG
B7: ENSMUSG00000061578.447|Ksr2 (ssRNA)
RNA: GGGAGUUCUACAGUCCGACGAUCGCUUCGAUAUCCGCAUGCUAUUUCAGAGGGGAUAGUUCCUUCUAACCUUGUACUGGGACAUCAUCUAUGUCCCCAUCCCCAGAGCUGAAUUAGAGACACCAAGUAGCCUCUUGGGUUGUUUUGUGGGGUGUUCCCCUUGCUGGUCAAAGGAGUGGAAAGCCACCUUGCUGUAAAUGCUCUUGUUUUCUGUAGCAAUCUUGAACUCUUUUUUUUUUUUGUUCGUUUGUUUGUUUGUUUGUUUGUUUGUUUUUUCAAGACAGGGUUUUUCUGUAUAGCCCUGCUCUUGCGGUCGCACUAGUGUGGAAUUCUCGGGUGUCAAGG
B8: ENSMUSG00000031028.308|Tub (ssRNA)
RNA: GGGAGUUCUACAGUCCGACGAUCGCUUCGAUAUCCGCAUGCUAGAACCCUCAGCGAGGUAGCCUUUGUUUACAGUCUAGUUUCUAGAGGGCAGUAGGACUUCCAUGCUGGGGCUGGCCUAUCUCCUGAUGAAAGAUUACAGUGCCAUCUCCUUCCCAUAGUUCUGUGUCUGCCCUCCCUCCCUGACUUUAUAGGGAGAAAUCUCCUGACAUUAGAGGUGAUAGAAACCAGAGCUUUAGUCUAGUCAGGCUGUUUCUCUGGGUUGACAAGUUUAAGGUUGAACAGGCUGAUUUCUGGAAUCUCACUCUUGCGGUCGCACUAGUGUGGAAUUCUCGGGUGUCAAGG
B9: ENSMUSG00000029028.135|Lrrc47 (ssRNA)
RNA: GGGAGUUCUACAGUCCGACGAUCGCUUCGAUAUCCGCAUGCUAAGGCAUUCUAUUGAACAGUAUUUAUUUUUCUACAACAUGUUAAUAGAAUUUUUUUUUAAAUCAGCUGUGCAUAGACAGUUGAGAACAUCAUGUUGUGAGUGUAAUCUUCUUAGAGCUUGUUUCCAGGCACCGUGCUGCCGCCAUGCUCCCAGGGCAGCAUCUGCCUUCCACGGCUGUGCUUGGAACUGUAGUGCUGGUCGUUGUUGGCACAUCUGCGCCUUGGCCAAGGAAGUUAUCUAUGUCCGUGUAGUCCUUUGUAGCUCUUGCGGUCGCACUAGUGUGGAAUUCUCGGGUGUCAAGG
B10: ENSMUSG00000031028.662|Tub (ssRNA)
RNA: GGGAGUUCUACAGUCCGACGAUCGCUUCGAUAUCCGCAUGCUACUGGACCCCAUACUGGUGACCAGCUUGGUGAGGACAGGCAAAAUUUCUCUAGCUGAGAGCACACUUAGCCAGUUUUCACGCCUAGAACAUAUAUGUCGAUUUGCACAUGAUUGUCUUUUCCUAUUUUGGAGUGGUCAGACAUUUUAUUUUUGUUCAAAAUUAUCUGGAGUUUUAGACAAACUUGCAAAACUGUGCUUUUAUUAAGUGACUUUUUGAAUAAACUUUUUGGUAUUCUGAAGCAAAUGUAUUUAUUUAUUGGUCUCUUGCGGUCGCACUAGUGUGGAAUUCUCGGGUGUCAAGG
B11: ENSMUSG00000028439.182|Fam219a|1:10;12:16;18:34;36:53;63:70 (ssRNA)
RNA: GGGAGUUCUACAGUCCGACGAUCGCUUCGAUAUCCGCAUGCUAACACACACACCCACACCCACACACAUACACACACCCACACACACACACACACAUGUACCCGACACACACAUGAGCCUAUCUGUCCAGGGAACCAGAUUGGUGUCCGAGAUGAGGAAAUGGCUGUGGCCUGGGAAAUCAGUGAGAGGCCGCUUGGGAAUGAGAAUGCAGUGGACUGAAAGCACAGCCUGGCCAUCUGGAACCUGGGUUCUGGUCCCAGCCUCGGCAUUCUCCCUGAGCUCCUAAGCAAUUCCCAGGCUUCUCUCUUGCGGUCGCACUAGUGUGGAAUUCUCGGGUGUCAAGG
B12: ENSMUSG00000028439.183|Fam219a (ssRNA)
RNA: GGGAGUUCUACAGUCCGACGAUCGCUUCGAUAUCCGCAUGCUAUGUGCGUGUGCGUGUGUGUAUGUGUGUGCGUGUGUGUGUGUGUGUGUUGUACCCGAGUGUGUGUUGAGCCUAUCUGUCCAGGGAACCAGAUUGGUGUCCGAGAUGAGGAAAUGGCUGUGGCCUGGGAAAUCAGUGAGAGGCCGCUUGGGAAUGAGAAUGCAGUGGACUGAAAGCACAGCCUGGCCAUCUGGAACCUGGGUUCUGGUCCCAGCCUCGGCAUUCUCCCUGAGCUCCUAAGCAAUUCCCAGGCUUCUCUAGGGCUCUUGCGGUCGCACUAGUGUGGAAUUCUCGGGUGUCAAGG
B13: ENSMUSG00000028439.182|Fam219a (ssRNA)
RNA: GGGAGUUCUACAGUCCGACGAUCGCUUCGAUAUCCGCAUGCUAUGUGUGUGUGCGUGUGCGUGUGUGUAUGUGUGUGCGUGUGUGUGUGUGUGUGUUGUACCCGAGUGUGUGUUGAGCCUAUCUGUCCAGGGAACCAGAUUGGUGUCCGAGAUGAGGAAAUGGCUGUGGCCUGGGAAAUCAGUGAGAGGCCGCUUGGGAAUGAGAAUGCAGUGGACUGAAAGCACAGCCUGGCCAUCUGGAACCUGGGUUCUGGUCCCAGCCUCGGCAUUCUCCCUGAGCUCCUAAGCAAUUCCCAGGCUUCUCUCUUGCGGUCGCACUAGUGUGGAAUUCUCGGGUGUCAAGG
B14: ENSMUSG00000028439.181|Fam219a (ssRNA)
RNA: GGGAGUUCUACAGUCCGACGAUCGCUUCGAUAUCCGCAUGCUAUGUGCCUGUGUGUGUGCGUGUGCGUGUGUGUAUGUGUGUGCGUGUGUGUGUGUGUGUGUUGUACCCGAGUGUGUGUUGAGCCUAUCUGUCCAGGGAACCAGAUUGGUGUCCGAGAUGAGGAAAUGGCUGUGGCCUGGGAAAUCAGUGAGAGGCCGCUUGGGAAUGAGAAUGCAGUGGACUGAAAGCACAGCCUGGCCAUCUGGAACCUGGGUUCUGGUCCCAGCCUCGGCAUUCUCCCUGAGCUCCUAAGCAAUUCCCAGCUCUUGCGGUCGCACUAGUGUGGAAUUCUCGGGUGUCAAGG
B15: ENSMUSG00000028439.181|Fam219a|7:16;18:22;24:40;42:59;69:76 (ssRNA)
RNA: GGGAGUUCUACAGUCCGACGAUCGCUUCGAUAUCCGCAUGCUAUGUGCCACACACACACCCACACCCACACACAUACACACACCCACACACACACACACACAUGUACCCGACACACACAUGAGCCUAUCUGUCCAGGGAACCAGAUUGGUGUCCGAGAUGAGGAAAUGGCUGUGGCCUGGGAAAUCAGUGAGAGGCCGCUUGGGAAUGAGAAUGCAGUGGACUGAAAGCACAGCCUGGCCAUCUGGAACCUGGGUUCUGGUCCCAGCCUCGGCAUUCUCCCUGAGCUCCUAAGCAAUUCCCAGCUCUUGCGGUCGCACUAGUGUGGAAUUCUCGGGUGUCAAGG
B16: ENSMUSG00000028439.183|Fam219a|6:10;12:28;30:47;57:64 (ssRNA)
RNA: GGGAGUUCUACAGUCCGACGAUCGCUUCGAUAUCCGCAUGCUAUGUGCCACACCCACACACAUACACACACCCACACACACACACACACAUGUACCCGACACACACAUGAGCCUAUCUGUCCAGGGAACCAGAUUGGUGUCCGAGAUGAGGAAAUGGCUGUGGCCUGGGAAAUCAGUGAGAGGCCGCUUGGGAAUGAGAAUGCAGUGGACUGAAAGCACAGCCUGGCCAUCUGGAACCUGGGUUCUGGUCCCAGCCUCGGCAUUCUCCCUGAGCUCCUAAGCAAUUCCCAGGCUUCUCUAGGGCUCUUGCGGUCGCACUAGUGUGGAAUUCUCGGGUGUCAAGG

target: TDP-43 (Homo sapiens, UniProt Q13148 1-414); assay: RNA Bind-n-Seq with designed 260-mer pool; 25 mM Tris-HCl, 150 mM KCl, 3 mM MgCl2, BSA (printed 500 mg/mL), 20 units/mL SUPERase IN; pH not stated; 500 nM RNA pool, 1 h, 4 C; TDP-43 5, 50, 500 nM; high values mean tight binding; conditions: protein: recombinant; tags: SBP (GST cleaved off with PreScission; pGEX-GST-SBP)
Sequence (Q13148 whole entry): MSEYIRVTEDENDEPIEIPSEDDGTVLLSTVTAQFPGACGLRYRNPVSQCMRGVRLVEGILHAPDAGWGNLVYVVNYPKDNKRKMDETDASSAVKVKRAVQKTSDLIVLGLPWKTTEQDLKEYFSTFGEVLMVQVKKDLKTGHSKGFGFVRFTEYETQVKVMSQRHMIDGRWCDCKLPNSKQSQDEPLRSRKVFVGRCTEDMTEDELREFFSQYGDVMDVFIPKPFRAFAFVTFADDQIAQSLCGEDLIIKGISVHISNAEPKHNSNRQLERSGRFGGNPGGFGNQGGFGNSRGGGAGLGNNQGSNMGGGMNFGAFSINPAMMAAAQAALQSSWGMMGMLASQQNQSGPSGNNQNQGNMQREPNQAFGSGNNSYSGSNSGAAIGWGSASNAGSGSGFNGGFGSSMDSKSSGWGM
Outline: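 In 25 mM Tris-HCl, 150 mM KCl, 3 mM MgCl2, BSA and SUPERase IN, 500 nM of an in vitro-transcribed 260-nt 3′ UTR oligo pool was incubated for 1 h at 4 °C with SBP-tagged TDP-43 (5, 50 or 500 nM) captured on streptavidin beads. RNA remaining after washes was biotin-eluted, reverse transcribed, PCR-amplified and sequenced. Binding, R, is the bound-sample abundance of each oligo, normalized to mapped reads, divided by its abundance in input. Each duplicate used a separate, independent protein batch.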

Binder | binding signal
B1 | 1.03 R (bound/input frequency ratio)
B2 | 1.56 R (bound/input frequency ratio)
B3 | 0.95 R (bound/input frequency ratio)
B4 | 0.757 R (bound/input frequency ratio)
B5 | 0.821 R (bound/input frequency ratio)
B6 | 0.833 R (bound/input frequency ratio)
B7 | 2.55 R (bound/input frequency ratio)
B8 | 0.194 R (bound/input frequency ratio)
B9 | 0.359 R (bound/input frequency ratio)
B10 | 0.163 R (bound/input frequency ratio)
B11 | 3.29 R (bound/input frequency ratio)
B12 | 5.72 R (bound/input frequency ratio)
B13 | 6.82 R (bound/input frequency ratio)
B14 | 6.58 R (bound/input frequency ratio)
B15 | 3.16 R (bound/input frequency ratio)
B16 | 2.29 R (bound/input frequency ratio)
